High-throughput results (PubChem BioAssay)
Compounds with a hit are over-represented: about 2.1% of the library has one in this group of screens.
FUS suppressor: qHTS for Suppressors of FUS Proteinopathy: Primary screen using FUS-linked yeast assay. Potency, µM (series often up to 76.6 µM), most hits filed as activators. S. cerevisiae FUS-expressing, growth rescue, OD600, 24 h. 0.24% of 390,000 active; further: nearly all actives have a fitted effect of over 55% in size
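Yeast FUS proteinopathy model; galactose-induced FUS (2%), starting OD 0.005. Cpds in dilution series, 24hr, 30C, 99% humidity. Abs 600 nm growth. Pos ctrl CP55940 (top 92uM final); neg ctrl DMSO.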
aSyn yeast inh: qHTS of alpha-syn Inhibitors. Yeast expressing alpha-synuclein, growth rescue, BacTiter-Glo, 24 h. Potency, µM (doses to about 46.1 µM), hits mostly activators. 0.14% of 370,000 active. AID 652106, 2013; further: nearly all actives have a fitted effect of over 65% in size
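Galactose-induced alpha-syn yeast (OD600=0.02, raffinose-pregrown) + pinned cpd, 24 hr, 30 deg C; growth by BacTiter-Glo luminescence. Growth restoration scores as activation.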
TDP-43 yeast inh: qHTS of TDP-43 Inhibitors. TDP-43 expressing yeast growth rescue, BacTiter-Glo, 24 h. Potency, µM (series often up to 46.1 µM), hits mostly activators. 1.8% of 410,000 active; further: nearly all actives have a fitted effect of over 50% in size
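Yeast expressing TDP-43 (pregrown in raffinose, seeded at OD600=0.02 in galactose medium) exposed to compounds 24 hr at 30 deg C. Growth read by BacTiter-Glo luminescence; rescue of toxicity appears as increased signal.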
Abeta rescue: qHTS for compounds that reverse cellular toxicity of Amyloid beta (A-beta) peptide in yeast: Primary Screen; yeast expressing A-beta42, growth rescue, OD600, 48 h; response scale: 0% DMSO, 100% iron-clioquinol control; Potency, µM (highest dose often 46.1 µM), actives largely listed as activators; 0.063% of 410,000 active; further: nearly all actives have a fitted effect of over 55% in size
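Yeast A-beta toxicity model in growth medium with pinned compounds, 48 h at 30 C; growth read as absorbance at 600 nm. Normalized to FeCl3/clioquinol equimolar mix (positive) and DMSO (negative).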
Of the large screens only hits and unclear results are named; the others gave an inactive call; ! = not confirmed by another sample. The call rests on the fitted dose curve; in most records, active means well fitted curve in the direction sought with a large enough effect; inconclusive means small, poorly fitted or top-dose-only effect, or another doubt; inactive means no such curve, though single readings can be large; an effect the other way counts as inactive or inconclusive.

c1csc(-c2nc(N3CCN(Cc4ccc5c(c4)OCCO5)CC3)c3ccccc3n2)c1	none (no result: FUS suppressor, TDP-43 yeast inh, Abeta rescue)
COc1ccc(CNC(=O)C2Cc3c(-c4ccccc4)ccnc3O2)cc1OC (stereo not given)	none
C[C@@H](NC(=O)c1nc[nH]c1C(=O)N[C@@H](CCCCNC(=O)OC(C)(C)C)C(=O)OC(C)(C)C)c1ccccc1	FUS suppressor 20µM
CCc1ccc(NC(=O)Cn2c(=O)c(CNc3ccccc3)cc3cc(OC)c(OC)cc32)cc1	none (no result: aSyn yeast inh)
COCc1cccc(-c2csc(C(C)(O)c3ccccc3)n2)c1 (stereo not given)	TDP-43 yeast inh 35µM
Cc1ccc(-c2nnc(SCC(=O)NN=Cc3c[nH]c4ccccc34)n2-c2ccccc2)cc1	none (no result: aSyn yeast inh, TDP-43 yeast inh, Abeta rescue)
Cc1ccc(NC(=O)CCNS(=O)(=O)c2ccc3c(c2)CCN3C(=O)C2CC2)c(Cl)c1	none
O=C(NC1=NCCS1)c1cc(-c2cccc(Br)c2)nc2ccccc12	TDP-43 yeast inh 22µM (no result: FUS suppressor)
COc1ccc(C2Nc3ccccc3C(=O)N2Cc2ccco2)cc1COc1ccc(NC(C)=O)cc1 (stereo not given)	none
OC(c1ccc(F)c(F)c1)c1nc(-c2cccs2)cs1 (stereo not given)	TDP-43 yeast inh 22µM
COc1cc(Nc2cccc(-c3ccccc3)n2)cc(OC)c1OC	TDP-43 yeast inh 31.6µM
Cc1ccc(/C(N)=N/OC(=O)C23CC4CC(CC(C4)C2)C3)cc1	TDP-43 yeast inh 2µM
CCn1cnc2c1c(=O)n(Cc1cccc(Br)c1)c(=O)n2Cc1ccccc1	TDP-43 yeast inh 22µM
CC(C)(C)NC(=O)C(c1cccnc1)N(C(=O)c1cnc[nH]1)c1ccc(C(C)(C)C)cc1 (stereo not given)	none (no result: aSyn yeast inh, TDP-43 yeast inh, Abeta rescue)
COc1cc(NC(=O)c2csc(N)n2)cc(C(=O)Nc2cccc(C(F)(F)F)c2)c1	FUS suppressor inconclusive, TDP-43 yeast inh 32µM
COc1ccc(Cn2ccc3ccc(-c4ccc5ccn(Cc6cccc(F)c6)c5c4)cc32)cc1	none (no result: aSyn yeast inh, TDP-43 yeast inh, Abeta rescue)
c1cncc(-c2nnc(SCc3cccc4ccccc34)o2)c1	TDP-43 yeast inh 15.8µM
Cc1ccc(C2=CCN(C)C(=O)N2c2ccccc2)cc1	none (no result: aSyn yeast inh, TDP-43 yeast inh, Abeta rescue)
CCCCNS(=O)(=O)CC1NCc2cc(F)ccc21 (stereo not given)	none (no result: aSyn yeast inh, TDP-43 yeast inh, Abeta rescue)
O=C(c1ccc([N+](=O)[O-])s1)N1CCN(c2cccc(Cl)c2)CC1	none (no result: FUS suppressor)
CC(=O)Oc1[nH]c(=O)c2cccc3c2c1CCC3	TDP-43 yeast inh 28µM
COc1ccc(O)c(/C=N/Nc2nc(Nc3ccccc3)nc(-n3nc(C)cc3C)n2)c1	TDP-43 yeast inh 22.4µM, Abeta rescue inconclusive
COC(=O)C[C@H]1CC[C@H]2[C@H](COc3ccc(NS(=O)(=O)c4ccccc4C)cc3C(=O)N2C)O1	none (no result: aSyn yeast inh, TDP-43 yeast inh, Abeta rescue)
CCOC(=O)NC[C@@]1(C(=O)OC)CC(=O)N(Cc2ccc(Cl)cc2)[C@@H]1c1ccc(OC)cc1	none (no result: aSyn yeast inh, TDP-43 yeast inh, Abeta rescue)
CCN(Cc1nc2ccccc2c(=O)[nH]1)C(=O)c1cccc(OCc2c(C)noc2C)c1	none
O=[N+]([O-])c1ccc(CSc2nnc(-c3cccnc3)o2)cc1	TDP-43 yeast inh 11.2µM
CCCOc1ccc(CNC(=O)c2cc3ccccn3n2)cc1	none (no result: aSyn yeast inh)
CCCCCCCCN1C(=O)[C@H](CC(=O)NCc2ccccc2)C[C@@]2(C(=O)OCC)CCC=C12	FUS suppressor inconclusive
COc1ccc(NC(=O)C2Cc3c(-c4ccccc4Oc4ccccc4)ccnc3O2)cc1 (stereo not given)	TDP-43 yeast inh 25µM
COc1ccc(NC(=O)c2cccc3c(-c4cnn(C)c4)coc23)cc1	TDP-43 yeast inh 13µM
O=C(Nc1nccs1)c1ccc(CSc2ccccc2)o1	TDP-43 yeast inh 11µM
CCCOc1ccc(F)cc1-c1cc(C(=O)NCc2ccccc2OC)[nH]n1	TDP-43 yeast inh 35.5µM
Cc1ccc(Cc2nc3ccccc3nc2SCC(=O)NCCC(C)C)cc1	TDP-43 yeast inh inconclusive (no result: aSyn yeast inh)
COC(=O)N[C@@H]1C[C@H]2[C@@H]3CC[C@H]4C[C@@H](OC)CC[C@]4(C)[C@H]3CC[C@@]12C	TDP-43 yeast inh 28µM
COc1cc(C(O)c2nc(-c3ccc(C)c(C)c3)cs2)ccc1F (stereo not given)	aSyn yeast inh inconclusive, TDP-43 yeast inh 35µM
CCc1ccc2oc(C(=O)Nc3cccnc3)c(C)c2c1	none
COc1ccccc1-c1cc2nc(NCCOc3ccccc3)ccn2n1	TDP-43 yeast inh 25µM
COc1ccc(-n2cc(COC(=O)NCCc3ccccc3)nn2)cc1	none (no result: aSyn yeast inh, TDP-43 yeast inh, Abeta rescue)
